Results reported in PubChem BioAssay AID1347426 (Functional Genomics Laboratory (NCATS/FGL), 2020).
Hit rate of the full screen: of about 31,000 sequences, about 1,400 (4.5%) were called active. This is one part of a sample in which actives are shown more often than they occur.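 How the source made its calls: active means median seed-adjusted z-score above 1 or below -1; inactive means the rest.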

Test: Novel Modifiers of Survival Motor Neuron (SMN) Protein: Gene Identification via Genome-wide siRNA Screen;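 further: luminescence tracks full-length SMN protein made from the SMN2 reporter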
Details: HEK293T SMN2-luciferase reporter, siRNA knockdown, 72 h; actives lie on both sides
In short: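 Steps: spot 1 pmol siRNA, add Lipofectamine RNAiMax in serum-free DMEM, seed HEK293T SMN2–luciferase reporter cells; incubate 72 h at 37 °C; add ONE-Glo; normalize luminescence to control siRNA, log10, MAD. Candidates: |MAD| > 1.0.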

Sequence | median seed-adjusted z-score
GGAAGGAUAUUACACCUAUTT against MMP24 | -1.28 (active)
GGAUGAAGAACGAAUGGUATT against ENDOD1 | -0.138 (inactive)
CAGUGGACUUCCAACCCAATT against SF3A1 | -1.09 (active)
CCAUUCUUCUAGCAACUGATT against DDX47 | -0.398 (inactive)
GGAAGAAAGCGGGACUUUUTT against PPME1 | 0.342 (inactive)
GGGACAUCCGAGAUCCUAATT against LAMB1 | 1.07 (active)
CCUUAUCCGCUACCUCCAATT against TAF5L | 0.409 (inactive)
GGACACCUGUGAACCGCAUTT against ARID3A | -1.11 (active)
UAUGAGUUGUUGUUGGGAATT against NSUN5 | 0.118 (inactive)
ACUUCAUGAUGGAUAUCCATT against KCNN4 | 0.00864 (inactive)
CAACCACCCUCACAUCAUUTT against NUAK2 | -0.0601 (inactive)
GCUACAUCUUUAUAAGGGATT against IL12RB2 | 0.368 (inactive)
GCUUCUCGGCUGUCCAUGATT against CLCNKB | 0.428 (inactive)
GGAUCAGUAUGGGCAAAGATT against CALB1 | 0.191 (inactive)
CUUAACCUGUGGAAUCGAATT against NIPA2 | -0.103 (inactive)
CAUUAGCAGUUGUCCCGUUTT against P2RY10 | -0.432 (inactive)
ACAUCGUUGUGGUCAAGGUTT against ADAMTS15 | 0.765 (inactive)
GCUGGAAUCUAACAAUAGATT against ROCK2 | -0.149 (inactive)
AGCUUUCUUGAGCACCUGATT against LRRC32 | 0.0464 (inactive)
GGACUUCUGAAAAUUCGCATT against EP400 | 1.83 (active)
GUAUCAAUCUUUGCGGAUATT against KL | -0.267 (inactive)
GACCCACAAAUAUACCAUUTT against SMAP1 | -0.201 (inactive)

Sequence | median seed-adjusted z-score
GACCGUUCACUGUACAACATT against FUT9 | 0.0444 (inactive)
GACUGACCAUACUGAUAUUTT against NPY5R | 0.213 (inactive)
GCACCUAUGCAGCUCUUCATT against FBLIM1 | 0.0604 (inactive)
CCUGCUUACCUGAUCAAAATT against SLC25A34 | -0.256 (inactive)
AGAUUAUCAUAUUGGGUGATT against RAB7B | 0 (inactive)
GGUCCUCAUUGAAAACGAATT against BTBD11 | -0.00434 (inactive)
CAAUAUGCCUUUCUCUACATT against DNASE1L3 | 0.0678 (inactive)
GGUUAGGGCUUGACCCAAATT against HIBADH | 0.234 (inactive)
CUAGCAACAUGGACAUAUUTT against STS | -0.392 (inactive)
CCUCCAUGUCCAACCCAUATT against FOSL2 | -0.372 (inactive)
AGGUAGAAGAAAUGCAAUATT against PKIA | 0.533 (inactive)
GACUGUUCGUUUCCCAGAUTT against CHRNA7 | -0.485 (inactive)
GAUGAUAUUUAUUCACCAATT against ZBTB25 | 0 (inactive)
CCACGUUUUGAUCAACAAUTT against RDH11 | -0.241 (inactive)
CAACCAGAAUUACUGCUAUTT against PCDH10 | -0.488 (inactive)
GGAUGUUAGUAAACUCUCUTT against PSMA4 | 0 (inactive)
GAACUAUCAGAGCAGUUUUTT against LONP2 | 1.52 (active)
GCGAAGUGUUCAGACCAAATT against HEATR1 | -0.115 (inactive)
CAGAUGUCAUGAAUCAAGATT against RPUSD2 | -0.215 (inactive)
CAAGGUUCUUGGUUGGGUATT against ZDHHC13 | -0.381 (inactive)
AGGAGAUCGUCGUCACUGATT against NNMT | -0.095 (inactive)
CAGUGAAUCUUGGUUGUAATT against TBP | -1.25 (active)

Sequence | median seed-adjusted z-score
GGUGUUGUUUCAUCGUUUUTT against CCNL1 | -1.26 (active)
CAGACUUGCUUAAUAGUAATT against ZFP1 | 0.0391 (inactive)
GUUCUACCGUGGACAGCAATT against CLCN1 | 0.314 (inactive)
AGCUCAAGAAGUACACCAATT against CHST12 | 0 (inactive)
CCAUGUUUCUCAUUAGUGUTT against NTSR1 | -1.1 (active)
CAAAGGACCCAAUAGAAUUTT against GUCY2F | 0.188 (inactive)
GAGGCUUCAUUUUAGAAGATT against XPA | 2.03 (active)
GGGAUAAGCAGAUAGAAGATT against MYST2 | -1.46 (active)
CCAGGAGAAAUAUAAGUCATT against ZNF627 | 0.204 (inactive)
GGAAAGAGAACGAAUCGAATT against PPM1D | -0.66 (inactive)
CAUGUAAACUUGCUGUUUUTT against CKS1B | 0.00314 (inactive)
GGAUGAUGUACUUCUCUCATT against MLNR | -0.038 (inactive)
GGCUUUUAAGACUAAGGAATT against TRIM69 | 0.214 (inactive)
CGACGGCACCUGCAAUUUUTT against IMPA2 | 0.0513 (inactive)
CAGUCAACCUGAUUUGAGATT against SOX7 | -0.387 (inactive)
GUUCCAUCCUGAUUCAAAUTT against PIGM | 1.36 (active)
CAUCCAAGAUUAUAGUGGATT against PNLIP | 0.385 (inactive)
GCAUGUUGGUUCACUAUGATT against TPST1 | -0.00547 (inactive)
AGGGAGGUGUUUAACGGCATT against HMOX1 | 0.45 (inactive)
GGAGAGCUGUGAAAAGUCATT against CCR8 | -0.206 (inactive)
GCAGCGUAGUUUUUGCGGATT against DOCK2 | 0.151 (inactive)
CCUUAUCGAUAUUAUGAGATT against CPEB2 | -0.00928 (inactive)

Sequence | median seed-adjusted z-score
CGCAAAAAGGCAGACGAAATT against DUX5 | -0.295 (inactive)
GGAGGAUCGUUUAGACAGATT against TCF12 | -0.16 (inactive)
CGUCGAAUGUUUAAAGUCUTT against ITFG1 | -0.417 (inactive)
GGUUCUAACUUCGAAAAAUTT against DNAJC8 | -1.62 (active)
CCAUCUGUUUGAACUUAGATT against TLR5 | 0 (inactive)
CAAUCCAGGUGAUCGCAAATT against TPMT | 0.19 (inactive)
GAGUUGUCGACACCACUUATT against PROS1 | 0.436 (inactive)
GCUACGAUCACAUUACGAATT against JARID1D | 0.293 (inactive)
GGGACAGGCUGCAAAGAAATT against AARS2 | -0.52 (inactive)
GGAUUCCAAUCUUAGCUUUTT against RLN1 | 0.0637 (inactive)
GCAGCUGCCGGAAAUGUUATT against KRT81 | -0.0955 (inactive)
GAGUGAGGACGGAAGAUCATT against APH1A | 0.741 (inactive)
GGCCUUACCAAUCAUCAUUTT against SLC28A2 | -0.076 (inactive)
GGAGAUUCAUUCUAACCAUTT against ADAMTS19 | -0.39 (inactive)
GGUGAUGACUGCUUGAUGATT against PSKH1 | -2.03 (active)
CAAGUAUAUUGAACGAGGATT against SLITRK4 | -0.015 (inactive)
GUUUGCAUGUGACAAUGGATT against PPTC7 | 0.49 (inactive)
CGCUGAUACUAACAAUUGATT against AOX1 | -0.0717 (inactive)
CAAUAGGAUUAUCAUGAGATT against MRS2 | 1.38 (active)
GAGGUAAGAUGGAUGAAGATT against ACSM1 | 0.658 (inactive)
GCACGGAAAUUCUACAAGATT against ABCA4 | -1.09 (active)
GGAGUUAAGAAUAUUAUGATT against VAMP8 | -0.184 (inactive)

Sequence | median seed-adjusted z-score
CUACUAUUCAGAGACAACATT against GPR3 | 0 (inactive)
CCAUUGUUCCAGACUUCUUTT against CMBL | 0 (inactive)
GAAUUUUGAUGUCAUACGATT against DTNB | -0.142 (inactive)
CCCUUAAACUCGAACCCAATT against HLX | 0.379 (inactive)
GCCCUCUGUUGGAUAUCUATT against AZIN1 | -1.14 (active)
GGCUUAACAUUGAACGAAUTT against CRY2 | 0.0209 (inactive)
UGAGAUUUCGGAAUCAGAATT against TSPAN31 | -1.13 (active)
AGUGCGCCCAGAAUCUAAATT against ZNF689 | 0.448 (inactive)
GCGUGGAACCGGACAUCAATT against TPSD1 | 0.0848 (inactive)
GCCUCACAUUUUCUAAUGATT against RRM2 | -3.84 (active)
CAGAUGAAAUACUACUUCUTT against ARD1A | -1.05 (active)
GUCCUAUCACCGUAUCUUATT against SF3B4 | -2.56 (active)
GCAGGAUGCUGUCAACAUATT against PSMD4 | 1.46 (active)
GCAGACAAGUCAACCGUGATT against FRK | -0.14 (inactive)
GGACUGAUCAUGAACCUCUTT against CPEB3 | 0.086 (inactive)
GCUUAUUUAUGUAUCAAUATT against ADRB1 | 1.06 (active)
CCUCAGGGAAGUACCCAAATT against RNASE8 | 0.00771 (inactive)
GCAUCUCAUCGGAAGAGGATT against MAP3K12 | -0.6 (inactive)
CAUUUGGUCUAGACAGUUUTT against TDP1 | -0.352 (inactive)
AGUUCUACAUGCCGGAUGATT against GGTLC1 | -0.298 (inactive)
GAGCAGUCGCGAGAAGAUUTT against PPP1R12C | -0.535 (inactive)
